From PubChem
A selection: hits, their analogues and other compounds. The true share with any hit is near 1.6%.
eIF4E-4G inh = eIF4E/eIF4G interaction inhibition in translation initiation. 0.37% of 220,000 active. inhibition, % at 21.7 µM. P63073+Q04637. TR-FRET eIF4E-eIF4GI(517-606) binding, 2 h;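 active = inhibition above about 30%, limit read from the data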
MLLE-PAM2 inh = inhibitors of microRNA-mediated deadenylation, human PABP1 MLLE binding. P11940. GST-MLLE / FITC-PAM2 fluorescence polarization. inhibition, % at 20 µM. 0.36% of 360,000 active; in the data active = inhibition above about 35%, passing the limit was not always enough
PABP FP inh = PABP-poly(A) binding inhibition; P11940; PABP-poly(A) RNA binding, fluorescence polarization; calls only at 35 µM; 1% of 290,000 active;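 note: calls also rest on retests at 20 µM and on dose response follow-up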
eIF4H FP inh = inhibitors of RNA binding by human eIF4H; Q15056; eIF4H fluorescence polarization binding assay; inhibition, % at 35 µM; 0.94% of 290,000 active;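 note: calls also rest on retests at 20 µM and on dose response follow-up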
PERK inhibitor = human PERK inhibition, primary cell-based screen; Q9NZJ5; CHO PERK-DD fusion, SEAP luminescence translation reporter; inhibition, % at 5.6 µM; 0.17% of 220,000 active;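 active = inhibition above the mean inhibition of all tested compounds plus 3 SD, set separately per screening campaign, cut at about 2.9% in these data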;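 note: PERK kinase domain activated by AP20187 dimerizer at 100 nM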
Of the large screens only hits and unclear results are named; the others gave an inactive call; ! = repeats disagree; [ ] = dose if it differs, or a comment. Unless noted, the rule behind the calls is not given here.

CCOC(=O)CNc1ccc2c(c1)OCO2	PABP FP inh active, eIF4H FP inh inconclusive
CCOC(=O)c1c(N)sc2c1CCCC2	none
Cc1ccc(NC(=S)Nc2ccc(F)cc2)cc1C	none (no result: eIF4E-4G inh, PERK inhibitor)
O=C(NC(=S)NC1CCSC1=O)c1ccccc1 (centres undefined)	none
C=CCNC(=O)c1c(Cl)cnn1-c1ccc(C)cc1	none
COc1ccc(NS(=O)(=O)c2cccc(C(=O)NNC(=O)c3cccn3C)c2)cc1	eIF4H FP inh 74.0 (no result: eIF4E-4G inh, PERK inhibitor)
O=C(O)c1ccccc1N=Nc1ccc(O)cc1	MLLE-PAM2 inh 41 (no result: eIF4E-4G inh, PABP FP inh, eIF4H FP inh, PERK inhibitor)
CN(C)CCNc1oc(COc2ccc(Cl)cc2Cl)nc1C#N	PABP FP inh active
O=c1[nH]c(-[n+]2ccccc2)c(/C=N/N=C(\[O-])c2ccccc2)s1	none
NC(=O)CC(NC(=O)c1ccc(Br)cc1)c1ccc(N2CCCCCC2)c([N+](=O)[O-])c1 (centres undefined)	none (no result: eIF4E-4G inh, PERK inhibitor)
COc1cccc(NC(=S)N(CCCN2CCCC2)Cc2ccco2)c1	eIF4H FP inh active
Cc1ccc(-c2ccc(/C=N\NC(=O)c3cc4c(ccc5ccccc54)o3)o2)cc1[N+](=O)[O-]	none
Nc1ccc2nc(-c3cc(Cl)c(N)c(Cl)c3)[nH]c2c1	eIF4E-4G inh 39[fluorescence artefact?]
Cc1ccc(S(=O)(=O)N2CN(Cc3ccco3)c3nc4ccccc4nc32)cc1	PABP FP inh active, eIF4H FP inh inconclusive
Cc1ccccc1CSc1nncn1N	eIF4E-4G inh 46
COc1ccc(NC(=O)c2csc(Cc3ccccc3)n2)cc1	none
COc1ccc(OCC(=O)Nc2cccc3ncccc23)cc1	none
C=C(C)C(=O)Nc1cccc(C2=NOC3(C2)C[C@@H](C(N)=O)N(C(=O)/C=C/C=C/C)C3)c1 (some centres undefined)	PABP FP inh active, eIF4H FP inh 93 (no result: PERK inhibitor)
COc1ccc(CNC(=O)/C=C/[C@H]2O[C@@H](n3cc(C)c(=O)[nH]c3=O)C[C@@H]2O)cc1	none (no result: eIF4E-4G inh, PABP FP inh, eIF4H FP inh, PERK inhibitor)
CC(C)C1Nc2ccc(C(=O)O)cc2C2C=CCC21 (centres undefined)	eIF4H FP inh 96
COc1ccc(-c2coc3c(C(=O)Nc4cccc(NS(C)(=O)=O)c4)cccc23)c(C)c1	none (no result: eIF4E-4G inh, PABP FP inh, eIF4H FP inh, PERK inhibitor)
O=C(CCN1C(=O)/C(=C/c2ccco2)SC1=S)Nc1ccc(O)cc1C(=O)O	PABP FP inh active, eIF4H FP inh 101 (no result: eIF4E-4G inh, PERK inhibitor)
NS(=O)(=O)c1ccc(CCNC(=O)c2cc3ccccc3oc2=O)cc1	none (no result: eIF4E-4G inh, PERK inhibitor)
COc1nc(-c2ccccc2)cc(-c2ccccc2)n1	PABP FP inh active, eIF4H FP inh active
CCOC(=O)C1c2cccc(O)c2CCN1C(C)=O (centres undefined)	none (no result: eIF4E-4G inh, PABP FP inh, eIF4H FP inh, PERK inhibitor)
Cc1ccc(CN2CCN(Cc3cc(=O)c4ccccc4[nH]3)CC2CCO)o1 (centres undefined)	eIF4H FP inh 58
CC(=C\c1ccccc1)/C=C1/SC(=S)N(CCCC(=O)O)C1=O	none (no result: eIF4E-4G inh, PERK inhibitor)
ONc1cccnc1-n1nc(C(F)(F)F)cc1C(F)(F)F	eIF4H FP inh 64 (no result: MLLE-PAM2 inh)
O=C1NN(c2ccccc2)C(=O)/C1=C/c1ccc(Sc2cccc3ccccc23)o1	none
O=C1C=CC(=Nc2cccc3c2C(=O)c2ccccc2-3)O1	MLLE-PAM2 inh 56.3 (no result: eIF4E-4G inh, PABP FP inh, eIF4H FP inh, PERK inhibitor)
CC1(OC(=O)CCc2ccccc2)C(=O)C=C2C=C(c3ccc(C#N)cc3)N(C3CCCCC3)C=C2C1=O (centres undefined)	PABP FP inh active (no result: PERK inhibitor)
O=Cc1ccc(OC(=O)c2cc(Cl)nc3ccccc23)cc1	MLLE-PAM2 inh 36.5
COc1ccc(CCNC(=O)c2cc3c(=O)n4ccccc4nc3n(Cc3ccco3)c2=N)cc1OC	eIF4H FP inh 87 (no result: eIF4E-4G inh, PERK inhibitor)
O=C1C(Nc2cccc(O)c2)=C(N2CCCCC2)C(=O)c2ccccc21	MLLE-PAM2 inh 49
Nc1c(S(=O)(=O)O)cc(NC(=O)c2ccccc2)c2c1C(=O)c1ccccc1C2=O	PABP FP inh active, eIF4H FP inh inconclusive (no result: eIF4E-4G inh, PERK inhibitor)
Cc1ccc[n+](-c2[nH]c(=O)sc2/C=N/NC(=O)c2ccccc2[O-])c1	MLLE-PAM2 inh 48
Cc1ccc(-c2n[nH]c(Cc3ccccc3)n2)cc1	none (no result: eIF4E-4G inh, PABP FP inh, eIF4H FP inh, PERK inhibitor)
CCOc1ccc(N=C/C=C/c2ccccc2)c(O)c1	PABP FP inh active, eIF4H FP inh inconclusive
CC1CCN(S(=O)(=O)c2cc3c4c(c2)CCN4C(=O)CC3)CC1	none (no result: eIF4E-4G inh, PABP FP inh, eIF4H FP inh, PERK inhibitor)
Cc1nc2ccccc2c(=O)n1/N=C/c1c(O)ccc2ccccc12	none
COCCN1CCC(CNCc2c(C(=O)N3CCCCC3)nc3c(C)cccn23)C1 (centres undefined)	PABP FP inh active, eIF4H FP inh 62.1
CCN(CC(=O)N1CCCC1)S(=O)(=O)c1ccc2ccccc2c1	none (no result: eIF4E-4G inh, PERK inhibitor)
O=C(NNS(=O)(=O)c1ccccc1)c1cccnc1	none
O=C1CSC(=S)N1/N=C/c1cc(Br)ccc1O	none (no result: eIF4E-4G inh, MLLE-PAM2 inh, PERK inhibitor)
O=C(Nc1cccs1)Nc1c(F)cc(F)cc1Br	none
COCCn1c(SC(C)C(=O)Nc2ccc(N3CCOCC3)cc2)nnc1-c1ccncc1 (centres undefined)	none (no result: eIF4E-4G inh, PABP FP inh, eIF4H FP inh, PERK inhibitor)
c1coc(-c2nn3c(-c4ccco4)nnc3s2)c1	PABP FP inh active, eIF4H FP inh 95
Oc1c(Cl)cc(Cl)cc1C=Nc1ccc2c(c1)OCCO2	PABP FP inh active, eIF4H FP inh 16
CCOc1ccc(Cc2nnc(SCC(=O)c3ccc(OC)cc3)o2)cc1	none
Cc1ccc(CN2C(=O)N/C(=C/c3ccc4c(c3)n(C)c(=O)n4C)C2=O)cc1	none (no result: MLLE-PAM2 inh)
O=C(/C=C/c1ccco1)NCc1ccco1	PABP FP inh active, eIF4H FP inh 86
CN1C=CC=C/C1=C1/N=C(c2ccccc2)OC1=O	none
O=C(O)c1cccc(Cn2c(Cl)c(/C=N/NC(=O)c3cc4ccccc4cc3O)sc2=O)c1	PABP FP inh active, eIF4H FP inh 102.4
Cc1[nH]c2c(C)cccc2c1CC(=O)O	eIF4H FP inh 7.2
CCOC(=O)C1=C(N)n2c(s/c(=C/c3ccco3)c2=O)=C(C(=O)OC)C1c1ccco1 (centres undefined)	PABP FP inh active, eIF4H FP inh 83
COc1cccc(CN2CCCC(C(=O)N3CCCCC3)C2)c1 (centres undefined)	none (no result: eIF4E-4G inh, PERK inhibitor)
O=C(c1ccco1)[C@@H]1[C@@H]2C(=O)N(c3ccc(Br)cc3)C(=O)[C@@H]2C2c3ccccc3C=CN21 (some centres undefined)	none (no result: eIF4E-4G inh)
O=C(NCCc1ccccc1)C(=O)Nc1ccc([N+](=O)[O-])cc1	none
CN1C(=O)N(C)C2(c3ccccc3)Nn3c(s/c(=C/c4ccco4)c3=O)=NC12c1ccccc1 (centres undefined)	PABP FP inh active
Cc1[nH]n(-c2ncc(-c3ccc(Cl)cc3)s2)c(=O)c1C(c1ccc(Cl)cc1)C(C#N)C#N (centres undefined)	PABP FP inh active
COc1ccc(NC(=S)N/N=C/c2ccc(F)cc2)cc1OC	MLLE-PAM2 inh 45
C=CCN=C(CC)C1=C(O)CCCC1=O	none
Nc1nc(Cl)nc2c1ncn2C1OCC(O)C(O)C1O (centres undefined)	none (no result: eIF4E-4G inh, PABP FP inh, eIF4H FP inh, PERK inhibitor)
CC(CN1CCCCCC1)C(=O)NN (centres undefined)	PABP FP inh active, eIF4H FP inh active
OCc1c(Cl)nc2ccccn12	PABP FP inh active
COc1ccc(CCNC(=O)c2ccc3c(c2)NC(=O)C(CSCc2cc(C)ccc2C)N3)cc1OC (centres undefined)	none (no result: eIF4E-4G inh, MLLE-PAM2 inh, PERK inhibitor)
CN(C)c1nc(N)ncc1-c1ccc(Oc2ccccc2)cc1	none (no result: eIF4E-4G inh, PERK inhibitor)
Cc1ccc(-c2nc3ccccc3nc2-c2ccccc2)cc1	none (no result: eIF4E-4G inh, PERK inhibitor)
CCOc1ccccc1OCCCCCc1c(C)n[nH]c1C	eIF4E-4G inh 47
